Assay results reported in PubChem BioAssay AID1159580 (chemical genetic matrix, 2015).
“And” between values parts separate entries of the source, which are not always exact repeats. Equal entries are not always repeated. Screen size: about 5,500 compounds; about 2,000 (36%) were called active. Roughly 18% stayed inconclusive and do not appear here. Cut-off read from the data, not from the text of the source: active = normalized growth mostly below about 0.91 (no sharp cut-off); inconclusive = no clear call, values can overlap the other calls; inactive = mostly above about 0.92. Some of the results follow.

Assay: chemical genetic growth profiling, strain panel (AID 1159580);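 note: tested at 20 µM; growth read once vehicle control cultures reached saturation at 30 °C; 1 = growth at the plate median or of vehicle wells; lower values mean less growth of the strain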
Settings: growth OD
[1] = S. cerevisiae deletion strains, locus YBR021W, strain FUR4, stronger effect = lower value
[2] = S. cerevisiae deletion strains, locus YBR229C, strain ROT2, stronger effect = lower value
[3] = S. cerevisiae deletion strains, locus YCL029C, strain bik1, stronger effect = lower value
[4] = S. cerevisiae deletion strains, locus YDL035C, strain GPR1, stronger effect = lower value
[5] = S. cerevisiae deletion strains, locus YDL074C, strain BRE1, stronger effect = lower value
[6] = S. cerevisiae deletion strains, locus YDL101C, strain DUN1, stronger effect = lower value
[7] = S. cerevisiae deletion strains, locus YDL185W, strain tfp1, stronger effect = lower value
[8] = S. cerevisiae deletion strains, locus YDL192W, strain arf1, stronger effect = lower value
[9] = S. cerevisiae deletion strains, locus YDR101C, strain arx1, stronger effect = lower value
[10] = S. cerevisiae deletion strains, locus YDR162C, strain NBP2, stronger effect = lower value
[11] = S. cerevisiae deletion strains, locus YDR318W, strain mcm21, stronger effect = lower value
[12] = S. cerevisiae deletion strains, locus YDR388W, stronger effect = lower value
[13] = S. cerevisiae deletion strains, locus YDR502C, strain sam2, stronger effect = lower value
[14] = S. cerevisiae deletion strains, locus YEL061C, strain CIN8, stronger effect = lower value
[15] = S. cerevisiae deletion strains, locus YER110C, stronger effect = lower value
[16] = S. cerevisiae deletion strains, locus YER155C, strain BEM2, stronger effect = lower value
[17] = S. cerevisiae deletion strains, locus YER167W, strain BCK2, stronger effect = lower value
[18] = S. cerevisiae deletion strains, locus YGL078C, strain dbp3, stronger effect = lower value
[19] = S. cerevisiae deletion strains, locus YGL086W, strain mad1, stronger effect = lower value
[20] = S. cerevisiae deletion strains, locus YGL248W, strain PDE1, stronger effect = lower value
[21] = S. cerevisiae deletion strains, locus YGR135W, strain pre9, stronger effect = lower value
[22] = S. cerevisiae deletion strains, locus YGR252W, strain gcn5, stronger effect = lower value
[23] = S. cerevisiae deletion strains, locus YHR079C, strain IRE1 (second series), stronger effect = lower value
[24] = S. cerevisiae deletion strains, locus YHR094C, strain hxt1, stronger effect = lower value
[25] = S. cerevisiae deletion strains, locus YHR129C, strain ARP1, stronger effect = lower value
[26] = S. cerevisiae deletion strains, locus YHR200W, strain rpn10, stronger effect = lower value
[27] = S. cerevisiae deletion strains, locus YIL066C, strain RNR3, stronger effect = lower value
[28] = S. cerevisiae deletion strains, locus YIL073C, strain SPO22, stronger effect = lower value
[29] = S. cerevisiae deletion strains, locus YIL125W, strain kgd1, stronger effect = lower value
[30] = S. cerevisiae deletion strains, locus YIR030C, strain dcg1, stronger effect = lower value
[31] = S. cerevisiae deletion strains, locus YJL095W, strain BCK1, stronger effect = lower value
[32] = S. cerevisiae deletion strains, locus YJL134W, strain LCB3, stronger effect = lower value
[33] = S. cerevisiae deletion strains, locus YJL168C, strain set2, stronger effect = lower value
[34] = S. cerevisiae deletion strains, locus YJL187C, strain SWE1 (second series), stronger effect = lower value
[35] = S. cerevisiae deletion strains, locus YKL009W, strain mrt4, stronger effect = lower value
[36] = S. cerevisiae deletion strains, locus YKL068W, stronger effect = lower value
[37] = S. cerevisiae deletion strains, locus YKL085W, strain MDH1 (second series), stronger effect = lower value
[38] = S. cerevisiae deletion strains, locus YKL085W, strain MDH1, stronger effect = lower value
[39] = S. cerevisiae deletion strains, locus YKR001C, strain vps1, stronger effect = lower value
[40] = S. cerevisiae deletion strains, locus YLR039C, strain RIC1, stronger effect = lower value
[41] = S. cerevisiae deletion strains, locus YLR058C, strain SHM2, stronger effect = lower value
[42] = S. cerevisiae deletion strains, locus YLR102C, strain apc9, stronger effect = lower value
[43] = S. cerevisiae deletion strains, locus YLR268W, strain sec22, stronger effect = lower value
[44] = S. cerevisiae deletion strains, locus YLR371W, strain rom2, stronger effect = lower value
[45] = S. cerevisiae deletion strains, locus YLR418C, strain cdc73, stronger effect = lower value
[46] = S. cerevisiae deletion strains, locus YML016C, strain PPZ1, stronger effect = lower value
[47] = S. cerevisiae deletion strains, locus YML032C, strain rad52, stronger effect = lower value
[48] = S. cerevisiae deletion strains, locus YML124C, strain tub3, stronger effect = lower value
[49] = S. cerevisiae deletion strains, locus YMR078C, strain ctf18, stronger effect = lower value
[50] = S. cerevisiae deletion strains, locus YMR223W, strain ubp8, stronger effect = lower value
[51] = S. cerevisiae deletion strains, locus YMR307W, strain GAS1, stronger effect = lower value
[52] = S. cerevisiae deletion strains, locus YNL067W, strain RPL9B, stronger effect = lower value
[53] = S. cerevisiae deletion strains, locus YNL233W, strain BNI4, stronger effect = lower value
[54] = S. cerevisiae deletion strains, locus YNL250W, strain rad50, stronger effect = lower value
[55] = S. cerevisiae deletion strains, locus YNL271C, strain bni1, stronger effect = lower value
[56] = S. cerevisiae deletion strains, locus YNL298W, strain CLA4, stronger effect = lower value
[57] = S. cerevisiae deletion strains, locus YNL307C, strain MCK1, stronger effect = lower value
[58] = S. cerevisiae deletion strains, locus YNR052C, strain pop2, stronger effect = lower value
[59] = S. cerevisiae deletion strains, locus YOL012C, strain htz1
[60] = S. cerevisiae deletion strains, locus YOL147C, strain pex11, stronger effect = lower value
[61] = S. cerevisiae deletion strains, locus YOR061W, strain CKA2, stronger effect = lower value
[62] = S. cerevisiae deletion strains, locus YOR069W, strain VPS5, stronger effect = lower value
[63] = S. cerevisiae deletion strains, locus YOR136W, strain idh2, stronger effect = lower value
[64] = S. cerevisiae deletion strains, locus YOR144C, strain elg1, stronger effect = lower value
[65] = S. cerevisiae deletion strains, locus YOR184W, strain ser1, stronger effect = lower value
[66] = S. cerevisiae deletion strains, locus YOR316C, strain cot1, stronger effect = lower value
[67] = S. cerevisiae deletion strains, locus YPR119W, strain clb2, stronger effect = lower value
[68] = S. cerevisiae deletion strains, locus YPR141C, strain kar3, stronger effect = lower value
[69] = S. cerevisiae deletion strains, locus YPR163C, strain tif3, stronger effect = lower value
[70] = S. cerevisiae deletion strains, locus YPR167C, strain met16, stronger effect = lower value
[71] = S. cerevisiae deletion strains, strain wtn01, stronger effect = lower value

Measured: normalized growth

Cc1cc(O)c(C=O)c2c1C(=O)Oc1c(C)c(O)c3c(c1O2)C(O)OC3=O (stereo unspecified)
inactive: [1] 1.03 | [2] 1 | [3] 0.981 | [4] 0.944 | [5] 0.956 | [6] 0.955 | [7] 0.954 | [8] 0.992 | [9] 0.994 | [10] 0.948 | [11] 0.98 | [12] 0.98 | [13] 0.974 | [14] 0.975 | [15] 0.971 | [16] 1.02 | [17] 0.993 | [18] 0.989 | [19] 0.966 | [20] 1 | S. cerevisiae deletion strains, locus YGR078C, strain PAC10, stronger effect = lower value 0.988 | [21] 0.951 | S. cerevisiae deletion strains, locus YGR229C, strain SMI1, stronger effect = lower value 1.03 | [22] 1.02 | S. cerevisiae deletion strains, locus YHR030C, strain SLT2, stronger effect = lower value 0.984 and 0.994 | [23] 0.97 | S. cerevisiae deletion strains, locus YHR079C, strain IRE1, stronger effect = lower value 0.983 | [24] 0.971 | [25] 0.963 | [26] 0.983 | [27] 0.962 | [28] 0.831 | [29] 0.974 | [30] 0.995 | [31] 1.02 and 0.991 | [32] 0.986 | [33] 0.969 | [34] 0.88 | S. cerevisiae deletion strains, locus YJR043C, strain POL32, stronger effect = lower value 0.973 | S. cerevisiae deletion strains, locus YJR066W, strain TOR1, stronger effect = lower value 0.965 | [35] 0.933 | [36] 0.98 | [37] 0.974 | [38] 0.974 | [39] 1.01 | [40] 0.996 | [41] 0.937 | [42] 0.986 | S. cerevisiae deletion strains, locus YLR113W, strain HOG1, stronger effect = lower value 0.984 | [43] 0.965 | S. cerevisiae deletion strains, locus YLR330W, strain CHS5, stronger effect = lower value 0.99 | [44] 0.948 | [45] 0.999 | [46] 0.957 | [47] 0.995 | [48] 0.975 | [49] 0.959 | [50] 0.966 | [51] 1.14 | [52] 0.981 | S. cerevisiae deletion strains, locus YNL153C, strain GIM3, stronger effect = lower value 0.959 | S. cerevisiae deletion strains, locus YNL183C, strain NPR1, stronger effect = lower value 0.944 | [53] 1.03 | [54] 0.963 | [55] 0.946 | [56] 0.986 | [57] 0.978 | [58] 0.955 | [59] 0.674 | [60] 0.97 | [61] 0.963 | [62] 0.982 | [63] 0.985 | [64] 0.974 | [65] 1.01 | S. cerevisiae deletion strains, locus YOR231W, strain MKK1, stronger effect = lower value 0.982 | [66] 0.984 | S. cerevisiae deletion strains, locus YPL241C, strain CIN2, stronger effect = lower value 0.994 | S. cerevisiae deletion strains, locus YPL256C, strain CLN2, stronger effect = lower value 0.928 | [67] 0.979 | [68] 0.969 | [69] 0.993 | [70] 0.983 | [71] 0.963 | S. cerevisiae strains, strain wild type, stronger effect = lower value 0.907

COc1cc(C(=O)O)c2c(c1C)OC(=O)c1c(C)cc(O)c(C=O)c1O2
inactive: [1] 0.989 | [2] 0.997 | [3] 1 | [4] 0.977 | [5] 0.943 | [6] 1 | S. cerevisiae deletion strains, locus YDL134C, strain PPH21, stronger effect = lower value 0.986 | [7] 0.93 | [8] 0.991 | [9] 1.01 | S. cerevisiae deletion strains, locus YDR150W, strain NUM1, stronger effect = lower value 0.997 | [10] 0.969 | [11] 1.01 | [12] 0.986 | [13] 1 | [14] 0.993 | [15] 0.969 | [16] 1.02 | [17] 1.01 | [18] 0.954 | [19] 0.986 | [20] 1.01 | [21] 0.988 | [22] 1.05 | [23] 0.988 | [24] 0.989 | [25] 1 | [26] 0.994 | [27] 0.998 | [28] 0.948 | [30] 0.983 | [31] 0.998 | [32] 0.996 | [33] 0.972 | [34] 0.969 | [35] 0.974 | [39] 0.971 | [40] 0.929 | [41] 1.01 | [42] 0.984 | [43] 0.956 | [44] 0.955 | [45] 0.939 | [46] 0.986 | [47] 0.996 | [48] 0.998 | [49] 0.975 | [50] 0.984 | S. cerevisiae deletion strains, locus YMR263W, strain SAP30, stronger effect = lower value 0.991 | [51] 0.923 | [52] 0.997 | S. cerevisiae deletion strains, locus YNL128W, strain TEP1, stronger effect = lower value 0.955 | [53] 1.01 | [54] 0.919 | [57] 0.989 | [58] 0.978 | [59] 0.7 | [60] 1.01 | [61] 0.999 | [62] 0.995 | [63] 1.02 | [64] 0.985 | [65] 0.975 | [66] 0.977 | S. cerevisiae deletion strains, locus YPL055C, strain LGE1, stronger effect = lower value 0.973 | [67] 0.977 | [68] 0.942 | [69] 0.985 | [70] 1.01 | [71] 0.987
active: [29] 0.927 | [36] 0.928 | [37] 0.911 | [38] 0.911 | [55] 0.917 | [56] 0.898
